L major viab – Leishmania major promastigote growth inhibition. inhibition, % at 10 µM. Leishmania major promastigotes, resazurin fluorescence viability. hit rate 9% among 200,000; in the data active = inhibition above about 50%;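 note: promastigotes grown with compound for 44 hours at 28 °C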
m-calpain inh – inhibitors of pig calpain II; purified calpain II, fluorogenic peptide substrate, 30 min; inhibition, % at 16 µM; hit rate 0.37% among 220,000; AID 1236;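 active = inhibition above about 50%, limit read from the data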
WT yeast gro inh – growth inhibition of WT yeast, mitochondrial fusion screen; mitochondrial fusion phenotypic screen, WT strain; inhibition, % at 10 µM; hit rate 2.1% among 190,000; in the data active = inhibition above about 58%; tested in S. cerevisiae
ROMK primary – modulates human ROMK potassium channel activity; P48048; Tet-inducible ROMK, thallium flux fluorescence; actives lie on both sides; B-score at 10 µM; hit rate 2% among 130,000;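 active = signal ratio slope over the read window, or its plate-corrected B-score, at least 3 SD from the plate mean, either direction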;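 note: B-score of the F/F0 ratio slope over 7 to 12 s after thallium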
KCC2 mod – modulates chloride dependent transport by human KCC2; KCC2 cells, thallium flux FluoZin-2 fluorescence; B-score of Tl+ flux slope (higher = more flux/activation; lower = inhibition) at 10 µM; Q9H2X9; AID 1456; hit rate 2.2% among 190,000;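 active = thallium flux slope and its plate-corrected score both differing from the plate sample mean at a set confidence after two filtering rounds, in either direction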;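 note: slope of fluorescence scaled to starting intensity during 10 to 20 s after thallium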
Target sequence (Q9H2X9 whole entry, looked up): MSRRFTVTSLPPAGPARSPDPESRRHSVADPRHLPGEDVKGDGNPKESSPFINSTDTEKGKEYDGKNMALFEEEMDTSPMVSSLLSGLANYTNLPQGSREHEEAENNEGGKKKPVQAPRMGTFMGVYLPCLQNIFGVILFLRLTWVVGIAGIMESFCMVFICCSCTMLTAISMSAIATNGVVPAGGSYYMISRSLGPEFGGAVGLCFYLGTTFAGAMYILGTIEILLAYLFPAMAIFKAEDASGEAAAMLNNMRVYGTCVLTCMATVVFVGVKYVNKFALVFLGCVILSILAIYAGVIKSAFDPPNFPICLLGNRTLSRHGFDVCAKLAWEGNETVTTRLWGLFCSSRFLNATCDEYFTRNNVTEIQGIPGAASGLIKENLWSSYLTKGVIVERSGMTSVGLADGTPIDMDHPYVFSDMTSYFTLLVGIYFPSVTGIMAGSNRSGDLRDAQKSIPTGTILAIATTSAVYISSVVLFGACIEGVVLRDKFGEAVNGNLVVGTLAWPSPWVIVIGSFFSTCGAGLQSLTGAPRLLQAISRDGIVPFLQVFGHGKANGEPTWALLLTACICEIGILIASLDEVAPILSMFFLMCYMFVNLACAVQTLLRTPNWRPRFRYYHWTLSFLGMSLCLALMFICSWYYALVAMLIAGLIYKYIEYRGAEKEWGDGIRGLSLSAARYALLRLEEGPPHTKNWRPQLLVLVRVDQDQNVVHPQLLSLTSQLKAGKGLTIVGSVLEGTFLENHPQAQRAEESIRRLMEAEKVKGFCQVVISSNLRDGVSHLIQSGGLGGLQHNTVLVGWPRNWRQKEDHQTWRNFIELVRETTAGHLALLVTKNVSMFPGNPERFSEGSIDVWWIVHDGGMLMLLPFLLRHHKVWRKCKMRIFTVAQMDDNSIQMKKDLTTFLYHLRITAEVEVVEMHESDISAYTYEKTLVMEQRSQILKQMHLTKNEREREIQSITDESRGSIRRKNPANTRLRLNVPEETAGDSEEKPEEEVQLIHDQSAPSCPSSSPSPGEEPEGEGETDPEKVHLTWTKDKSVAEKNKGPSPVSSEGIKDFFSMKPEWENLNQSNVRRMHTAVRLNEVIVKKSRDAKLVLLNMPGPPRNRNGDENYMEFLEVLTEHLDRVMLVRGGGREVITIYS
ROMK retest – retested hit modulating human ROMK potassium channel. normalized thallium flux (F/F0 slope) at 10 µM. hit rate 54% among 3,000. ROMK thallium flux, fluorescence ratio; stronger effect = lower value. shares compounds with ROMK primary;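 active = Flux at 10 µM at least 3 SD below or above vehicle control mean in one or both replicates; inconclusive = no clear call, values can overlap the other calls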
Each line names hits and unclear results; the compound was inactive in the other large screens (follow-up assays come after a bar, where shown). The list is not random: actives were taken first. Their share in the collection is about 12%.

CS(=O)(=O)Nc1ccc(C(=O)Nc2ccccc2C(=O)N2CCCC2)cc1	none (no result: ROMK primary, KCC2 mod) | ROMK retest inactive
Cc1cccc(-c2nc(CN3CCCC(C(=O)NC4CCCCC4)C3)c(C)o2)c1 (centres undefined)	ROMK primary -2.5 (no result: KCC2 mod) | ROMK retest 0.066
Cc1sc(NC(=O)/C=C/c2ccco2)c(C(=O)O)c1C	none (no result: L major viab, WT yeast gro inh, ROMK primary)
O=S(=O)(Nc1nc2ccccc2nc1Nc1ccc(N2CCOCC2)cc1)c1cc(Cl)ccc1Cl	none (no result: ROMK primary) | ROMK retest 0.057
COCCN=c1scc(-c2ccc3c(c2)NC(=O)CO3)n1/N=C(\C)c1ccc(O)cc1	none (no result: L major viab, WT yeast gro inh, ROMK primary)
O=C(Cc1cccs1)N(CC1CCCO1)C1(C(=O)NC2CCCC2)CCCCC1 (centres undefined)	ROMK primary -1.82 | ROMK retest inconclusive
CC(c1ccco1)N(C(=O)c1ccccc1NS(=O)(=O)c1ccc(Cl)c([N+](=O)[O-])c1)c1ccccn1 (centres undefined)	L major viab 80.5 (no result: ROMK primary) | ROMK retest 0.0624
Cc1c(C#N)c(N=CN(C)C)c(C(=O)c2ccccc2)n1-c1ccc(Br)cc1	none
Cc1cc(C)nc(SCc2ccc(C(=O)N/N=C/c3ccncc3)cc2)n1	none
O=C(O)C1CCCCC1C(=O)NCCc1ccncc1 (centres undefined)	ROMK primary 2.4 | ROMK retest inactive
Cc1cc(C)nc(SCc2ccc(C(=O)N/N=C/c3ccccn3)cc2)n1	L major viab 91, ROMK primary -13 | ROMK retest inactive
CCN(CC)c1ccc(/C=N/NC(=O)c2ccc3nc[nH]c3c2)cc1	none (no result: L major viab, WT yeast gro inh, ROMK primary) | ROMK retest inactive
CNS(=O)(=O)c1ccc(C(C)(C)C)cc1	none
COc1ccccc1N1CCN(C(=O)CN(C)S(=O)(=O)c2ccc3c(c2)c(=O)n(C)c(=O)n3C)CC1	none (no result: ROMK primary)
CC(C)CNC(=O)c1nc(-c2ccccc2)n(-c2ccccc2)n1	none (no result: ROMK primary) | ROMK retest inactive
CC(C)c1ccc2c(c1)CCC1C(C)(CN)CCCC21C (centres undefined)	none (no result: L major viab, WT yeast gro inh, ROMK primary) | ROMK retest 0.0401
COc1cc(CO)ccc1Oc1nc2ccccc2n2cnnc12	none (no result: L major viab, WT yeast gro inh, ROMK primary)
O=C(C[n+]1cccc(CNC(=O)c2ccc(OC(F)F)cc2)c1)Nc1ccccc1Cl	none (no result: ROMK primary)
CN(C)CCNC(=O)c1ccc(Sc2ccc(Br)cc2)c([N+](=O)[O-])c1	L major viab 100, ROMK primary -2.8 | ROMK retest 0.063
Cc1ccc(S(=O)(=O)/N=C/c2cc(Br)ccc2O)cc1	none
Cc1ccccc1NC(=O)CSc1ccncc1	none (no result: L major viab, WT yeast gro inh, ROMK primary)
CCOC(=O)n1c(=O)n(Cc2ccccc2C)c2ccccc21	none (no result: ROMK primary)
COc1ccc(C2SCC(=O)N2CCc2ccc(OC)c(OC)c2)cc1 (centres undefined)	none
Cc1ccc(-c2csc(NC(=O)Cc3ccc(F)cc3)n2)o1	ROMK primary 4.9 | ROMK retest inactive
O=C1NN(c2ccccc2)C(=O)/C1=C\c1ccc(-c2cc([N+](=O)[O-])ccc2O)o1	none (no result: ROMK primary, KCC2 mod) | ROMK retest 0.054
CSc1nc(Oc2ccc(Cl)cc2)c2sccc2n1	none (no result: ROMK primary, KCC2 mod)
CCc1ccccc1N(C(C)=O)c1nc(CN=C=S)cs1	none
CCc1cccc(CC)c1NC(=O)CN1C2CCCC1CC(NC(=O)Nc1cccc(OC)c1)C2 (centres undefined)	ROMK primary -3.96 | ROMK retest inconclusive
OC(C#CCCN1CCCCC1)(c1ccccc1)C1CCCCC1 (centres undefined)	none (no result: L major viab, WT yeast gro inh, ROMK primary) | ROMK retest 0.062
CCc1nnc(NC(=O)Cc2ccc(OCc3c(C)noc3C)cc2)s1	none (no result: KCC2 mod)
CCOC(=O)C1(CC2CC2)CCN(Cc2cn[nH]c2-c2ccccc2)CC1	none
CCOC(=O)C1CCCN(Cc2nc(Cc3ccccc3Cl)no2)C1 (centres undefined)	none
CC(C(=O)Nc1ccc(OCc2ccccc2)cc1)N1CCCC1 (centres undefined)	none
Cn1cc([N+](=O)[O-])c(C(=O)NCc2cc3cc(Cl)ccc3[nH]2)n1	ROMK primary 3.4 | ROMK retest inactive
CC(=O)N(NC(N)=O)C(C)CC(=O)C1C(C)C=CCC1(C)C (centres undefined)	none (no result: L major viab, WT yeast gro inh, ROMK primary)
CC(C)CN(CC(C)C)C(=O)Nc1ccc(F)cc1F	none (no result: L major viab, WT yeast gro inh, ROMK primary)
COCC(=O)Nc1sc2c(c1C(=O)OC)C(C(=O)OC)CC2 (centres undefined)	none (no result: ROMK primary) | ROMK retest inactive
Fc1ccc(C2=CC(c3ccco3)n3ncnc3N2)cc1 (centres undefined)	ROMK primary -3.1 | ROMK retest 0.053
CC(=O)N1CCc2cc(Br)cc(S(=O)(=O)NCc3ccccn3)c21	ROMK primary -7.4 (no result: KCC2 mod) | ROMK retest inactive
O=C(CNC(=O)c1ccc(Cl)cc1)OCC(=O)N1CCCC1	none
O=P(Cc1cc(Br)cc(Br)c1OCCO)(c1ccccc1)c1ccccc1	none (no result: L major viab, WT yeast gro inh, ROMK primary)
CC(=O)Nc1ccc(N2N=C(C)C(N=Nc3ccccc3)C2=O)cc1 (centres undefined)	none
COc1ccc(C2=NN(C(=O)CCC(=O)O)C(c3cccs3)C2)cc1 (centres undefined)	ROMK primary -3.48 | ROMK retest inactive

Screens as filed in PubChem.
